NSD2 HMT inh = NSD2 (human) methyltransferase inhibition. NSD2 peptide methylation, AlphaScreen, 120 min. inhibition, % at 12.5 µM. hit rate 0.54% among 310,000; in the data active = inhibition above about 50%
Target sequence (O96028 whole entry, looked up): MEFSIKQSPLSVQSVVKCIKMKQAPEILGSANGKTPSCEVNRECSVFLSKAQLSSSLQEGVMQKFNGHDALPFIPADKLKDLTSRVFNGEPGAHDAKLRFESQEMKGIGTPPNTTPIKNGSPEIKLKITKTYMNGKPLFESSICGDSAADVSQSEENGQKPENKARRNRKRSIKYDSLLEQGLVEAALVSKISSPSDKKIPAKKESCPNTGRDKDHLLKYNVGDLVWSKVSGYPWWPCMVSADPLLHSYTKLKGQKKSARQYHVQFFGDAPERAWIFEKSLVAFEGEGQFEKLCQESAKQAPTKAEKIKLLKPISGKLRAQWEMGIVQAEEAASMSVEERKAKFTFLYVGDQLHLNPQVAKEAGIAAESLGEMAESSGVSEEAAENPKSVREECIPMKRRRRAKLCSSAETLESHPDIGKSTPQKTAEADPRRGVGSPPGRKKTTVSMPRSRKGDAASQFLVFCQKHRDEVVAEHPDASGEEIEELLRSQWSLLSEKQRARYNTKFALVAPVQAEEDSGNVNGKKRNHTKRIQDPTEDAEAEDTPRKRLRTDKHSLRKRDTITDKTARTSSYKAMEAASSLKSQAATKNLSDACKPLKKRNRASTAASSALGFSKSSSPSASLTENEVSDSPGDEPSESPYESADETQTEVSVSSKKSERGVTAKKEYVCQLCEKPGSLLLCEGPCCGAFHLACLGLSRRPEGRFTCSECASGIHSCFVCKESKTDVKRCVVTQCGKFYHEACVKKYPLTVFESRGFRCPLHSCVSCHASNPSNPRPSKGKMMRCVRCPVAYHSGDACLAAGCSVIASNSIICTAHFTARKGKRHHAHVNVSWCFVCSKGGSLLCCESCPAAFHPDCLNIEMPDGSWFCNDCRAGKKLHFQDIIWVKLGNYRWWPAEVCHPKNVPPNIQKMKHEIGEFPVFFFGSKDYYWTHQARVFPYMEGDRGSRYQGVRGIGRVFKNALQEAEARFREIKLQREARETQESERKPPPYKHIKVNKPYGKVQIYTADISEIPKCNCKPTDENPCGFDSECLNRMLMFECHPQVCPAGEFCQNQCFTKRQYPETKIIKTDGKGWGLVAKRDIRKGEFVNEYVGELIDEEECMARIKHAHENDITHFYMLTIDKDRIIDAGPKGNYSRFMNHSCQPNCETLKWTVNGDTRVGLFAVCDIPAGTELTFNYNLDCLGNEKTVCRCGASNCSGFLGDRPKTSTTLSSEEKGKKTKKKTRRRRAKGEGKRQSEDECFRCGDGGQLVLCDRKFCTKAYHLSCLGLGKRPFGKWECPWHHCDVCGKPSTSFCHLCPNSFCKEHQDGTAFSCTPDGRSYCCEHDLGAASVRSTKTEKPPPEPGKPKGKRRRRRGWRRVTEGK
MITF TRPM1 HTS = activators of MITF-driven TRPM1 promoter activity in SK-MEL-5 cells; hit rate 0.75% among 300,000; activation, % at 12.5 µM; SK-MEL-5 TRPM1-promoter luciferase, 24 h; % of positive control, neutral wells = 0;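 active = mean activation of at least 80% with every replicate also reaching 80%; inconclusive = mean reaches 80% but some replicate falls short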
Glyco luc inh = N-linked glycosylation inhibition. reporter increase, % at 12.5 µM. hit rate 0.23% among 360,000. D54 ERlucT glycosylation luciferase reporter, 24 h; percent of 100 nM tunicamycin response. AID 588692;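 active = mean luciferase reporter signal, scaled so untreated is 0 and the glycosylation-blocking control 100, at or above a set limit in every replicate; inconclusive = mean reaches the limit but not every replicate does; inactive = mean below the limit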;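 note: luciferase carries N-glycosylation sites so blocking glycosylation raises the light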
Wnt act = activates Wnt/beta-catenin signaling in a reporter cell assay; activator, plate reader; activation, % at 9.35 µM; hit rate 1.2% among 300,000; in the data active = activation above about 30%, passing the limit was not always enough; inconclusive = no clear call, values can overlap the other calls
TRPM1 prom inh = reduces MITF-dependent TRPM1 promoter luciferase signal | SK-MEL-5 TRPM1 promoter luciferase, 24 h | inhibition, % at 12.5 µM | hit rate 0.83% among 330,000 | AID 488899;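 active = mean inhibition across replicates of 60% or more, whatever share of single replicates reaches that level; inconclusive = some that reach 60%, reason not given; inactive = mean inhibition across replicates below 60%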
PfHsp90 yeast 2 = inhibits growth of yeast expressing Plasmodium falciparum Hsp90; AID 504621; inhibition, % at 9.4 µM; hit rate 0.32% among 310,000; S. cerevisiae expressing PfHsp90, BacTiter-Glo ATP, 48 h; yeast lacking PDR1 and PDR3 efflux regulators;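 active = every replicate shows inhibition above about 80%, whatever the replicate mean, limit read from the data; inconclusive = mean inhibition reaches the set limit but some replicate falls short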
Hits are given with their value. An excerpt weighted towards active compounds, which were near 2.9% of everything screened.

For O=C(Nc1ccc(Cl)cc1F)c1ccccc1Br the results were NSD2 HMT inh inactive, MITF TRPM1 HTS inactive, Glyco luc inh inactive, Wnt act 49, TRPM1 prom inh inactive and PfHsp90 yeast 2 inactive.
For CCN(CC)CCn1c2ccccc2c2nc3ccccc3nc21 the results were NSD2 HMT inh inactive, Glyco luc inh 129.0, Wnt act inactive, TRPM1 prom inh inactive and PfHsp90 yeast 2 inactive.
CC#CCOCC1CNC(=O)O1 (stereo unspecified) was read as NSD2 HMT inh inactive, Glyco luc inh inactive and Wnt act 429.0.
For COc1ccc(NC(=O)c2cc3ccccc3cc2OC)cc1OC the results were NSD2 HMT inh inactive, MITF TRPM1 HTS inactive, Glyco luc inh inactive, Wnt act inactive, TRPM1 prom inh inactive and PfHsp90 yeast 2 inactive.
`CCc1ccc(/C=N/Nc2ncnc3nc[nH]c23)cc1` gave NSD2 HMT inh inactive, MITF TRPM1 HTS inactive, Glyco luc inh inactive, Wnt act 53.1, TRPM1 prom inh inactive and PfHsp90 yeast 2 inactive.
`CCCCSc1nc(C(=O)O)cc(=O)[nH]1` gave NSD2 HMT inh inactive, MITF TRPM1 HTS inactive, Glyco luc inh inactive, Wnt act 38, TRPM1 prom inh inactive and PfHsp90 yeast 2 inactive.
For COc1ccc2nc(NC(=O)C3CCCO3)sc2c1 (stereo unspecified) the results were NSD2 HMT inh inactive, MITF TRPM1 HTS inactive, Glyco luc inh inactive, Wnt act inactive, TRPM1 prom inh inactive and PfHsp90 yeast 2 inactive.
For CCN(CC)c1ccc(C(=O)NNC(=O)CCNC(=O)c2ccccc2)cc1 the results were NSD2 HMT inh inactive, MITF TRPM1 HTS inactive, Glyco luc inh inactive, Wnt act inactive, TRPM1 prom inh inactive and PfHsp90 yeast 2 inactive.
Screening c1csc(-c2ccc(N3CCOCC3)nn2)c1 returned NSD2 HMT inh inactive, MITF TRPM1 HTS inactive, Glyco luc inh inactive, Wnt act 33.5, TRPM1 prom inh inactive and PfHsp90 yeast 2 inactive.
Screening COc1ccc(NC(=O)Nc2ccc3c(c2)C(=O)N([C@H](C)CO)C[C@@H](C)[C@@H](CN(C)Cc2ccc4c(c2)OCO4)OCCCC[C@H](C)O3)cc1 returned Wnt act inactive.
Screening NC(=O)c1cc(Cc2ccccc2)sc1NC(=O)c1ccco1 returned NSD2 HMT inh inactive, MITF TRPM1 HTS 118, Glyco luc inh inactive, Wnt act inactive, TRPM1 prom inh inactive and PfHsp90 yeast 2 inactive.
O=C(/C=C/c1cccc(C(F)(F)F)c1)Nc1cccc(C(F)(F)F)c1 was read as NSD2 HMT inh inactive, MITF TRPM1 HTS inactive, Glyco luc inh inactive, TRPM1 prom inh inactive and PfHsp90 yeast 2 105.
CC(C)c1[nH]nc2c1C(c1cccc(C(F)(F)F)c1)N(Cc1ccccc1)C2=O (stereo unspecified) was read as Wnt act inactive.
O=C(COC(=O)CCc1ccc(S(=O)(=O)N2CCOCC2)cc1)NCc1ccc(Cl)cc1 was read as NSD2 HMT inh inactive, MITF TRPM1 HTS inactive, Glyco luc inh inactive, Wnt act inactive, TRPM1 prom inh inactive and PfHsp90 yeast 2 inactive.
Screening Nc1cccc(C(=O)OCC(=O)Nc2cccc3c2C(=O)c2ccccc2C3=O)c1 returned NSD2 HMT inh inactive, MITF TRPM1 HTS inactive, Glyco luc inh inactive, Wnt act inactive, TRPM1 prom inh inactive and PfHsp90 yeast 2 inactive.
NC(=O)[C@H]1CC2(CC(c3cccc(NC(=O)c4ccccc4)c3)=NO2)CN1C(=O)[C@H]1CCC(=O)N1 (stereo partly specified) was read as MITF TRPM1 HTS inactive, Glyco luc inh inactive, Wnt act 53, TRPM1 prom inh inactive and PfHsp90 yeast 2 inactive.
`Cc1cc(C)c2nc(SCC(=O)Nc3cc(C)on3)c(C#N)cc2c1` gave MITF TRPM1 HTS inactive, Glyco luc inh inactive, Wnt act inactive, TRPM1 prom inh inactive and PfHsp90 yeast 2 inactive.
Screening O=C1CCc2cc(S(=O)(=O)NCCC(=O)NC3CCCCC3)ccc2N1 returned NSD2 HMT inh inactive, MITF TRPM1 HTS inactive, Glyco luc inh inactive, Wnt act inactive, TRPM1 prom inh inactive and PfHsp90 yeast 2 inactive.
CC1CCN(C(=O)c2ccc(-c3ccccc3Cl)o2)CC1 was read as NSD2 HMT inh inactive, MITF TRPM1 HTS 110, Glyco luc inh inactive, Wnt act 44 and TRPM1 prom inh inactive.
Screening O=C(NCCN1CCOCC1)c1cc(-c2ccccc2)on1 returned NSD2 HMT inh inactive, MITF TRPM1 HTS inactive, Glyco luc inh inactive, Wnt act 47.3, TRPM1 prom inh inactive and PfHsp90 yeast 2 inactive.
Screening CC(=O)Nc1c(Cl)cc2c(c1Cl)C(=O)c1ccccc1-2 returned NSD2 HMT inh inactive, MITF TRPM1 HTS inactive, Glyco luc inh inactive, Wnt act inactive, TRPM1 prom inh inactive and PfHsp90 yeast 2 inactive.
Screening COc1cccc(C(=O)Nc2cccc(C(=O)NC3=NN(c4c(Cl)cc(Cl)cc4Cl)C(=O)C3)c2)c1 returned NSD2 HMT inh inactive, Glyco luc inh inactive, Wnt act 32, TRPM1 prom inh inactive and PfHsp90 yeast 2 inactive.
Screening CCn1c(C)csc1=NC(=O)c1ccccc1 returned NSD2 HMT inh inactive, MITF TRPM1 HTS inactive, Glyco luc inh inactive, Wnt act inactive, TRPM1 prom inh inactive and PfHsp90 yeast 2 inactive.
`CCCc1nn(C)c(C(=O)Nc2cccc(Cl)c2)c1Cl` gave NSD2 HMT inh inactive, MITF TRPM1 HTS inactive, Glyco luc inh inactive, Wnt act inactive, TRPM1 prom inh inactive and PfHsp90 yeast 2 inactive.
`COC(=O)c1cc(S(=O)(=O)N2CCN(Cc3ccccc3)CC2)c[nH]1` gave NSD2 HMT inh inactive, MITF TRPM1 HTS inactive, Glyco luc inh inactive, Wnt act inactive, TRPM1 prom inh inactive and PfHsp90 yeast 2 inactive.
`CN1CCC(NC(=O)NC2CCCCC2)CC1` gave NSD2 HMT inh inactive, MITF TRPM1 HTS inactive, Glyco luc inh inactive, Wnt act inactive, TRPM1 prom inh inactive and PfHsp90 yeast 2 inactive.
CCOC(=O)c1c(-c2ccccc2)nc2cc(C)ccn12 was read as NSD2 HMT inh inactive, Glyco luc inh inactive, Wnt act inactive, TRPM1 prom inh inactive and PfHsp90 yeast 2 inactive.
Screening COC(=O)c1sccc1-c1ccc(C(=O)Nc2cccnc2)o1 returned NSD2 HMT inh inactive, MITF TRPM1 HTS 97, Glyco luc inh inactive, Wnt act inactive, TRPM1 prom inh inactive and PfHsp90 yeast 2 inactive.
For O=C(O)c1ccc(N/N=C/c2ccnc3ccccc23)cc1 the results were NSD2 HMT inh inactive, MITF TRPM1 HTS inactive, Glyco luc inh inactive, Wnt act inactive, TRPM1 prom inh inactive and PfHsp90 yeast 2 inactive.
CCCc1cc(C(=O)Nc2cccc(C(C)=O)c2)no1 was read as MITF TRPM1 HTS inactive, Glyco luc inh inactive, Wnt act 40, TRPM1 prom inh inactive and PfHsp90 yeast 2 inactive.
Screening Cc1cc(=O)[nH]c(SCC(=O)c2ccc(Cl)cc2)n1 returned NSD2 HMT inh inactive.
`Cc1occc1C(=O)N/N=C/C=C/c1ccccc1` gave NSD2 HMT inh inactive, MITF TRPM1 HTS inconclusive, Glyco luc inh inactive, Wnt act inactive, TRPM1 prom inh inactive and PfHsp90 yeast 2 inactive.

Assay outcomes from PubChem.
